Most compounds without a hit are left out; they make up all but 3.7% or so of the library.
tim10-1 inh = growth inhibitors of tim10-1 mutant yeast | S. cerevisiae tim10-1 ts strain growth, BacTiter-Glo, 24 h | inhibition, % at 20 µM | 2.2% of 330,000 active | AID 463190;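 active = inhibition of at least 40%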;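 also: mutant grown at 25 °C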
tim23-1 inh = growth inhibitors of tim23-1 mutant yeast. inhibition, % at 20 µM. 1.3% of 330,000 active. AID 463212. S. cerevisiae tim23-1 growth, BacTiter-Glo luminescence, 24 h;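 active = growth inhibition of the mutant yeast at or above 50%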;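 also: temperature-sensitive mutant grown at 25 °C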
PfHsp90 set2 = inhibits growth of yeast expressing Plasmodium falciparum Hsp90 | 0.32% of 310,000 active | AID 504621 | inhibition, % at 9.4 µM | S. cerevisiae expressing PfHsp90, BacTiter-Glo ATP, 48 h; yeast lacking PDR1 and PDR3 efflux regulators;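 active = every replicate shows inhibition above about 80%, whatever the replicate mean, limit read from the data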
Rce1 inh = inhibitors of yeast Ras-converting enzyme; yeast membranes, quenched prenylated peptide cleavage fluorescence; calls only; Q03530; 0.27% of 290,000 active;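 active = fall in fluorescence gain of 50% or more versus controls, with final raw signal at or below 3038400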
Target sequence (Q03530 whole entry, looked up): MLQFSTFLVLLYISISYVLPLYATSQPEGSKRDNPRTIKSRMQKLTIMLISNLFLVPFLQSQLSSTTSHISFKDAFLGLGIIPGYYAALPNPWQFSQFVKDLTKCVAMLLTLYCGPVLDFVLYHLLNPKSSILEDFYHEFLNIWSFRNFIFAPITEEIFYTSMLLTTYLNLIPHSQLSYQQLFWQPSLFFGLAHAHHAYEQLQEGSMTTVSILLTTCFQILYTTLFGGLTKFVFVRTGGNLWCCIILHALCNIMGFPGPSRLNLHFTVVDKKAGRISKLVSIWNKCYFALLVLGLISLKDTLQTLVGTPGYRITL
TIM10 inh = growth inhibitors of TIM10 yeast strain. 1.4% of 330,000 active. AID 463195. inhibition, % at 10 µM. S. cerevisiae TIM10 strain growth, BacTiter-Glo luminescence, 24 h;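 active = inhibition of 40% or more at the single tested concentration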;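 also: wild-type TIM10 isogenic control strain grown at permissive 25 °C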
tim23-1 conf = tim23-1 yeast growth inhibition, confirmed. 83% of 4,400 active. shares compounds with tim23-1 inh. S. cerevisiae tim23-1 growth, BacTiter-Glo luminescence, 24 h. inhibition, % at 20 µM;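 active = inhibition above about 39% in either of two replicate wells at 20 µM, limit read from the data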;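 also: temperature-sensitive tim23-1 mutant grown at 25 °C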
A number is an active result; – = inactive; · = no result shown.

SMILES	tim10-1 inh	tim23-1 inh	PfHsp90 set2	Rce1 inh	TIM10 inh	tim23-1 conf
CN(Cc1ccccc1)S(=O)(=O)c1cn(C)cn1	–	–	–	–	–	·
COC(=O)c1c(N)c2ccccc2[nH]c1=O	–	–	–	–	–	·
COc1ccc(OC)c(C(=O)Cn2c3[n+](c4ccc(C(F)(F)F)cc42)CCCCC3)c1	–	–	·	–	–	·
N#Cc1cc2c(nc1SC1CCCCC1O)CCCC2 (stereo not given)	–	–	–	–	–	·
CC(C(Sc1ccccc1N)c1ccccc1)[N+](=O)[O-] (stereo not given)	–	58.4	–	–	–	57.3
Cc1ccc(-c2ccc(C3C(C#N)=C(N)Oc4n[nH]c(C)c43)o2)cc1 (stereo not given)	–	60	–	–	–	46
C[C@@H]1C(c2ccc(F)cc2)=NN(c2ccccc2)[C@H]1C(=O)N1CCOC1=O	–	53	–	·	–	–
CCN(CC)CCN1C(=O)C2C(C(=O)Nc3ccc(C(C)C)cc3)C3C=CC2(O3)C1C(=O)NC1CCCCC1 (stereo not given)	–	–	–	–	–	·
Oc1c(C(c2ccc(Cl)cc2)N2CCCC2)cc(Cl)c2cccnc12 (stereo not given)	–	64	128	–	–	68
CCOC(=O)c1cccnc1NC(=O)c1ccccc1	–	–	–	–	–	·
COc1ccc(C2CC(c3ccccc3OC(C)=O)=NN2C(C)=O)cc1 (stereo not given)	–	–	–	–	–	·
CC(C)Cn1c(-c2ccco2)nc2c(c(=O)c3ccccc3n2C)c1=O	–	50	·	–	–	–
O=C(c1cccc(NS(=O)(=O)c2cccc(F)c2)c1)N1CCN(c2ccccc2)CC1	–	–	–	–	–	·
O=[N+]([O-])c1cc(Br)c(OCc2nnc(-c3ccccc3)o2)c(Br)c1	–	–	–	–	–	·
CCN=c1scc(-c2ccc(F)cc2)n1/N=C/c1ccccn1	–	58	–	–	–	70
Cc1ccc(-c2nn(-c3ccccc3)cc2/C=N/O)cc1	–	59	·	–	–	38
NCCOc1ccc(C23CC4CC(CC(C4)C2)C3)cc1	–	65.6	–	–	–	76.6
CC(C)(O)c1cc2ccc(C#Cc3ccsc3)cc2c(=O)o1	–	60	–	·	–	–
Cc1cc(C(=O)c2ccccc2)c(NC(=O)CCl)s1	–	55	–	–	–	–
COC(=O)c1ccccc1NC(=O)c1ccccc1OC	–	51.2	–	–	–	–
O=C(C[C@H]1C/C=C\CC[C@H](Cc2ccc(F)cc2)C(=O)OC[C@@H]2CCCN2C1=O)N[C@H](CO)Cc1ccccc1	–	–	–	·	–	·
CSc1ccc(/C=C2\CCn3c2nc2cc(C(=O)O)ccc2c3=O)cc1	–	–	–	–	–	·
COC(=O)c1ccc(NS(=O)(=O)c2c(C)[nH]c(C)c2C(=O)N2CCCC2)cc1	–	–	–	–	–	·
O=C(COc1ccccc1)Nc1ccc(S(=O)(=O)NCc2ccco2)cc1	–	–	–	–	–	·
COC(=O)c1ccc(-c2ccc(Cl)cc2)nc1C	–	–	–	–	–	·
SMILES	tim10-1 inh	tim23-1 inh	PfHsp90 set2	Rce1 inh	TIM10 inh	tim23-1 conf
Cc1cc(C(=O)N/N=C\c2cc(C(C)(C)C)ccc2O)n[nH]1	–	56	–	–	–	55
Cc1ccc(-c2cc(NC(=O)CCl)n(-c3ccccc3)n2)cc1	–	–	–	–	–	·
COc1ccccc1[C@@H]1C(c2ccccc2)=NN(c2ccc(Br)cc2)[C@H]1C(=O)N1CCOC1=O	–	53	–	·	–	–
CCCn1c(SCC(=O)N2CCN(S(=O)(=O)c3ccc(Cl)cc3)CC2)n[nH]c1=O	–	58	–	·	–	–
O=C(C1=C(O)C(=O)N(c2ncccn2)C1c1ccc(Cl)c(Cl)c1)c1ccco1 (stereo not given)	–	58.4	–	–	–	40.7
O=C(Nc1ccc(C(F)(F)F)cc1)N1CCN(c2ccnc3cc(Cl)ccc23)CC1	–	51.2	–	–	–	46.4
CCc1nc(SCc2ccc(F)cc2)[nH]c(=O)c1C#N	–	–	–	·	–	·
c1csc(CSc2nnc3sc4ccccc4n23)c1	–	54	–	–	–	50
CCCCOc1ccc(-c2cn3ccccc3n2)cc1[N+](=O)[O-]	–	–	–	–	–	·
COc1ccc(-c2c(C#N)c(N)nc3c2CCc2ccccc2-3)cc1OC	–	51.0	·	–	–	–
CC[C@@H]1C(c2ccccc2)=NN(c2ccc(Br)cc2)[C@H]1C(=O)N1CCOC1=O	–	58	–	·	–	–
CCCCCCCn1c(=O)c(C(=O)OC)c(N)c2ccccc21	–	53	–	–	–	50
COc1cc(/C=N/NC(=O)c2ccc(N)cc2)ccc1OC(=O)c1cccc(C)c1	–	65	–	–	–	73
O=C(CSc1nc2ccccc2o1)N/N=C/c1ccco1	–	–	–	–	–	·
C=CC[C@H](CC(=O)N[C@H](CO)Cc1ccccc1)C(=O)N[C@H](COC(=O)[C@H](CC=C)CC(=O)OC(C)(C)C)Cc1c[nH]c2ccccc12	–	–	–	·	–	·
CCn1c(/C=C/c2ccccc2Cl)nc2ccccc2c1=O	–	–	–	–	–	·
COc1ccc(-c2csc3ncnc(N4CCN(S(=O)(=O)c5ccc(C(C)=O)cc5)CC4)c23)cc1	–	–	–	–	–	·
COc1ccc(OC)c(-c2cc(C(=O)Nc3cc(C)on3)no2)c1	–	–	·	–	–	·
O=CNC(Cc1ccccc1)C(=O)O (stereo not given)	–	–	·	–	–	·
O=C(Nc1nc2cc3c(cc2s1)OCCO3)C1CCCCC1	–	56.9	–	·	–	57.0
O=C1CC(c2ccco2)CC(O)=C1C=Nc1cc(Cl)ccc1O (stereo not given)	–	–	–	–	–	·
CCOC(=O)C1NN=C(C(=O)c2ccccc2)C1c1ccccc1 (stereo not given)	–	–	–	–	–	·
NC(=S)N/N=C/c1ccc(C23CC4CC(CC(C4)C2)C3)cc1	–	75	·	·	–	68
CCOC(=O)c1c(NC(=O)CSc2nnnn2-c2ccc(OC)cc2)sc(C)c1C	–	50.2	–	–	–	81.7
O=C1CCN(Cc2ccccc2)C=C1c1ccc2ccccc2c1	–	50.2	–	·	–	46.6
SMILES	tim10-1 inh	tim23-1 inh	PfHsp90 set2	Rce1 inh	TIM10 inh	tim23-1 conf
Cc1ccc(C(=O)/C=C/Nc2cccc(O)c2)cc1	–	–	–	–	–	·
CC1CCc2c(sc3nc(C(C)(C)C)nc(N4CCN(C(=O)CCl)CC4)c23)C1 (stereo not given)	–	50.3	–	–	–	52.8
CN(C)CCNc1c2c(c(C#N)c3nc4ccccc4n13)CCCC2	–	–	–	–	–	·
Cc1cc(NC2CCCC2)n2nc(C)c(-c3ccccc3)c2n1	–	51	–	–	–	43
CCC(C)(C)C1CCc2[nH]nc(C(=O)NCC3CC3)c2C1 (stereo not given)	–	55.9	–	·	–	64.0
Cc1cc2n(n1)C(c1ccco1)Nc1ccccc1-2 (stereo not given)	–	–	·	–	–	·
N/C(=N\OC(=O)c1ccc2ccccc2c1)c1cccc([N+](=O)[O-])c1	–	–	–	–	–	·

Screens (PubChem BioAssay)
